Compound activity: PubChem, Broad Institute
Only some compounds are listed: those with a hit (about 2.8% of all), similar ones and a draw of the others.
p53 mut binder: binders of human mutant p53, primary screen, biochemical, small molecule microarray, anti-GST fluorescence. 17,000 tested, 0.4% active. AID 624136, 2012. calls only. small molecule microarray binding. mutant tumor protein p53 (GST-tagged), Homo sapiens;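 active = compounds whose four printed spots each glow above background more than chance allows, each with a p-value under 7%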
mut p53 react: mutant p53 pathway re-activators, primary screen, cell-based, SW480, luciferase, single point, HTS; SW480 PUMA-promoter luciferase, p53 mutant reactivation; activation, % at 9.98 µM; 28,000 tested, 1.5% active; AID 624151, 2012; in the data active = activation above about 52%
c-Myc SMM: binders of human c-Myc, primary screen, biochemical, small molecule microarray, anti-His fluorescence. 17,000 tested, 1.5% active. calls only. His-c-Myc binding;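 active = spot fluorescence over background with P-value below 7% in all four replicate spots, showing protein binding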;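 note: score is binary with 100 for all four spots passing and 0 otherwise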
NFkB binder: binders of NF-kB p50 subunit, primary screen, biochemical, small molecule microarray, anti-His fluorescence. Nuclear factor NF-kappa-B p105 subunit (Homo sapiens), P19838. anti-His fluorescence binding. calls only. 17,000 tested, 1.3% active. AID 624139, 2012;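 active = spot fluorescence over background significantly raised, with a chance value under 7% in all four replicate spots of the compound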;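 note: probe protein is his-tagged human p50 processed subunit at 1 µg/ml; raw spot fluorescence signals with no normalization applied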
Target sequence (P19838 1-433 limits assumed): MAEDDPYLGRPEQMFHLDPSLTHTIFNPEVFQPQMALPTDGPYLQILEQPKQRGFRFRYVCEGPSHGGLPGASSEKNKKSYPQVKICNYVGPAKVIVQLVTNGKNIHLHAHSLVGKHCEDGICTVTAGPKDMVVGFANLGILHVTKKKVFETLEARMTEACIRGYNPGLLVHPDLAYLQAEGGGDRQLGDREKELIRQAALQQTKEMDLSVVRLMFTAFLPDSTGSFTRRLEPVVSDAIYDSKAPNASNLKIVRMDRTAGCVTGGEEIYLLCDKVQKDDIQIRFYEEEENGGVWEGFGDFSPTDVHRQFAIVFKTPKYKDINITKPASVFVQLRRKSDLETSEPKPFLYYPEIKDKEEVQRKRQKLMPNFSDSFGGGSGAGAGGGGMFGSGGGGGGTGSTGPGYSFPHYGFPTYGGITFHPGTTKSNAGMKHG
STAT3 binder: STAT3 binders, primary screen, biochemical, small molecule microarray, single point, set 2; Signal transducer and activator of transcription 3 (Homo sapiens), P40763; His-STAT3 binding, anti-His fluorescence; calls only; 17,000 tested, 0.2% active; AID 624138, 2012;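 active = compounds whose four printed spots each show fluorescence over background unusually high for their array block, chance value under 7%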
* = called active by the depositor; i = inactive; · = no result given; + = active, no number.

SMILES | p53 mut binder | mut p53 react | c-Myc SMM | NFkB binder | STAT3 binder
CC(O)c1cc(-c2ccc(Cl)cc2Cl)no1 (stereo not given) | · | 112.9* | · | · | ·
COc1cc(OC)nc(NC(=O)CSc2nc3ccccc3o2)n1 | i | -16.5 | i | i | i
Cc1cc(Cl)ccc1OC(C)C(=O)Nc1cccc(-c2nnc(-c3ccccc3)o2)c1 (stereo not given) | · | 84.7* | · | · | ·
C[C@@H]1CN([C@@H](C)CO)C(=O)c2cc(NC(=O)Nc3ccc(C(F)(F)F)cc3)ccc2O[C@@H](C)CCCCO[C@H]1CN(C)Cc1ccc(C(F)(F)F)cc1 | i | · | i | + | i
CC(Oc1ccc(Cl)cc1Cl)C(=O)Nc1cccc(-c2nc3ccccc3o2)c1 (stereo not given) | · | 9.0 | · | · | ·
C[C@H]1CN([C@@H](C)CO)C(=O)Cc2cc(NC(=O)Nc3ccc(F)cc3)ccc2O[C@H]1CN(C)CC1CC1 | i | 0.0 | i | i | +
COc1ccccc1NC(=O)c1c(NC(=O)COc2ccccc2)sc(C)c1C | · | -10.5 | · | · | ·
COc1ccc2cc(C(=O)NCc3ccco3)c(=O)oc2c1 | · | 74.3* | · | · | ·
CC(Oc1ccc(C(C)(C)C)cc1)c1nc(-c2cccnc2)no1 (stereo not given) | · | -13.8 | · | · | ·
CCc1ccccc1OCC(=O)Nc1cc(OC)ccc1OC | · | 93.2* | · | · | ·
O=C(CCN1C(=O)c2ccccc2C1=O)Nc1ccc(-c2nc3ccccc3o2)cc1 | · | 33.8 | · | · | ·
C[C@@H]1CCCCO[C@@H](CN(C)Cc2ccc(C(=O)O)cc2)[C@H](C)CN([C@H](C)CO)C(=O)c2cc(NC(=O)Nc3ccc(C(F)(F)F)cc3)ccc2O1 | i | · | i | + | i
C[C@@H]1CCCCO[C@H](CN(C)C(=O)Nc2cccc3ccccc23)[C@@H](C)CN([C@@H](C)CO)C(=O)c2cc(NC(=O)c3ccncc3)ccc2O1 | i | -19.9 | + | + | i
C[C@@H]1CCCCO[C@@H](CN(C)C(=O)C2CCCCC2)[C@H](C)CN([C@@H](C)CO)C(=O)c2cc(NS(=O)(=O)c3cccs3)ccc2O1 | i | -20.3 | i | i | i
O=C(Cn1cnc2sc(-c3ccccc3)cc2c1=O)Nc1ccccc1 | i | -7.5 | i | i | i
COC(=O)c1c(NC(=O)CC2Nc3cccc4cccc(c34)NC2=O)sc(C)c1C (stereo not given) | i | -10.3 | + | i | i
COc1ccc(S(=O)(=O)N(C)C[C@H]2Oc3ccc(NC(=O)Nc4ccc(C(F)(F)F)cc4)cc3CC(=O)N([C@H](C)CO)C[C@H]2C)cc1 | i | -11.8 | + | i | i
C[C@H](CO)N1C[C@H](C)[C@H](CN(C)C(=O)C2CCCCC2)OCCCC[C@H](C)Oc2ccc(NS(=O)(=O)c3cccs3)cc2C1=O | i | -11.5 | i | i | +
Cc1cccc(C#Cc2ccccc2)n1 | i | 84.6* | i | i | i
Cc1ccc(-n2c(Cn3ncc4ccccc4c3=O)n[nH]c2=S)c(Br)c1 | · | -5.6 | · | · | ·
Cc1ccc(-c2cnc(-c3ccc(Br)cc3)o2)cc1 | · | 71.5* | · | · | ·
Cc1cc(C)c(NC(=O)C(C)N(c2ccc(Oc3ccccc3)cc2)S(C)(=O)=O)c(C)c1 (stereo not given) | · | -3.2 | · | · | ·
O=C(COc1ccc2ccccc2c1Br)NCc1ccccn1 | · | 96.1* | · | · | ·
Cc1cc(C)c(NC(=O)CSc2nnc(-c3ccc(Br)cc3)o2)c(C)c1 | · | 0.6 | · | · | ·
CCCN(C)C[C@H]1OCCCC[C@H](C)Oc2ccc(NS(=O)(=O)c3ccc(OC)cc3)cc2C(=O)N([C@H](C)CO)C[C@H]1C | + | -11.7 | i | i | i
SMILES | p53 mut binder | mut p53 react | c-Myc SMM | NFkB binder | STAT3 binder
C[C@H]1CCCCO[C@@H](CN(C)C(=O)Nc2cccc3ccccc23)[C@@H](C)CN([C@@H](C)CO)C(=O)c2cc(NC(=O)c3ccncc3)ccc2O1 | i | -20.0 | i | i | i
COc1ccc(OC)c(NC(=O)COc2ccc(C(C)(C)C)cc2)c1 | · | 63.6* | · | · | ·
CNC[C@@H]1Oc2c(NC(=O)Nc3ccc4c(c3)OCO4)cccc2C(=O)N([C@@H](C)CO)C[C@@H]1C | i | · | i | i | i
O=C1N(Cc2ccccc2)Cc2ccccc2C[C@@]12N=C(c1ccc(OCCCO)cc1)O[C@H]2c1ccccc1 | + | · | i | + | i
COC(=O)c1ccccc1NC(=O)c1ccc(COc2ccccc2)o1 | i | 102.6* | i | i | i
CC(C)C(=O)Nc1sc2c(c1C(=O)Nc1cccnc1)CCCC2 | i | 11.5 | i | i | i
CCN(CC(=O)Nc1ccc(I)cc1)S(=O)(=O)c1ccc2ccccc2c1 | i | -5.6 | i | i | i
CC(=O)Nc1ccc(C(=O)CSc2nc(-c3ccccc3)cs2)cc1 | · | 87.6* | · | · | ·
C[C@@H]1CCCCO[C@@H](CN(C)C(=O)Nc2ccc(C(F)(F)F)cc2)[C@H](C)CN([C@@H](C)CO)C(=O)c2cc(NC(=O)c3ccncc3)ccc2O1 | i | · | + | + | i
O=C(CN1C(=O)c2ccccc2C1=O)Nc1ccc2c(c1)C(=O)NC2=O | i | 3.3 | i | i | i
CC(=O)CCc1ccc(Oc2ccc(C(F)(F)F)cn2)cc1 | i | 64.7* | i | i | i
C[C@@H]1CCCCO[C@@H](CN(C)C(=O)Nc2ccccc2)[C@H](C)CN([C@@H](C)CO)C(=O)c2cc(NC(=O)C3CCCCC3)ccc2O1 | + | -18.0 | + | + | i
Cc1nn2c(-c3cccc(NC(=O)CN4CCOCC4)c3)nnc2c2ccccc12 | i | 52.8* | i | i | i
Cc1ccc2ccc(C(Nc3ccccn3)c3ccccc3Cl)c(O)c2n1 (stereo not given) | · | -57.5 | · | · | ·
CCC1=C/C(=C\N(C)c2ccccc2)C(=O)S1 | · | 75.4* | · | · | ·
CC(=O)O[C@@]1(C)C[C@@H](O)[C@@H]2C=CO[C@@H](O[C@@H]3O[C@H](CO)[C@@H](O)[C@H](O)[C@H]3O)[C@@H]21 | i | -1.7 | i | i | i
c1ccc(Cn2ccnc2SCc2nnc(-c3ccccc3)o2)cc1 | + | 17.4 | + | i | i
CN(C)c1nc(OC(C(F)(F)F)C(F)(F)F)nc(N(c2ccccc2)c2ccccc2)n1 | · | 5.9 | · | · | ·
C[C@@H]1CCCCO[C@H](CN(C)C(=O)c2ccccc2)[C@@H](C)CN([C@H](C)CO)C(=O)c2cc(NC(=O)Nc3ccc4c(c3)OCO4)ccc2O1 | i | -0.5 | i | i | i
CCC(Oc1ccccc1)C(=O)Nc1cccc(NC(C)=O)c1 (stereo not given) | i | -7.0 | i | i | i
O=C(CSc1nc(O)cc(=O)[nH]1)N(c1ccccc1)c1ccccc1 | · | -1.3 | · | · | ·
C[C@@H]1CN([C@@H](C)CO)C(=O)c2cc(NC(=O)Nc3ccccc3)ccc2O[C@@H](C)CCCCO[C@@H]1CN(C)C(=O)C1CCCCC1 | i | 1.2 | i | i | i
CCOc1ccc(-c2nnc(SCC(=O)c3ccccc3N)n2C)cc1 | i | 67.4* | i | i | i
